The record followed here is PubChem BioAssay AID1529 (NMMLSC, 2009).

In all, about 290,000 compounds went through this assay and about 4,200 (1.4%) were called active. The sample as a whole holds a higher share of actives than the screen did. Values without a mark were called inactive.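 Rule for the calls: active = binding response more than 3 SD above or below the average of its plate-row segment, actives on both sides; inconclusive = wells at one plate position flagged as instrument error; inactive = the rest.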

The assay deals with Mitogen-activated protein kinase kinase kinase 3 (Homo sapiens) (UniProt Q99759). Nature of the assay: modulators of MEKK3-MEK5 PB1 binding, primary screen, biochemical, wildtype MEKK3, multiplex bead flow cytometry, Alexa488-MEK5 (AID 1529).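 Note: Alexa488 bead fluorescence after subtracting the streptavidin-only scavenger bead signal.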 As to conditions: bead-based flow cytometry, Alexa488-MEK5 binding to MEKK3; at 10 µM; actives lie on both sides; 0 = blocked by unlabeled MEK5, 100 = vehicle. (In general: A flow cytometer gives signals particle by particle.)
Sequence of Mitogen-activated protein kinase kinase kinase 3 (Homo sapiens) (Q99759 whole entry, looked up): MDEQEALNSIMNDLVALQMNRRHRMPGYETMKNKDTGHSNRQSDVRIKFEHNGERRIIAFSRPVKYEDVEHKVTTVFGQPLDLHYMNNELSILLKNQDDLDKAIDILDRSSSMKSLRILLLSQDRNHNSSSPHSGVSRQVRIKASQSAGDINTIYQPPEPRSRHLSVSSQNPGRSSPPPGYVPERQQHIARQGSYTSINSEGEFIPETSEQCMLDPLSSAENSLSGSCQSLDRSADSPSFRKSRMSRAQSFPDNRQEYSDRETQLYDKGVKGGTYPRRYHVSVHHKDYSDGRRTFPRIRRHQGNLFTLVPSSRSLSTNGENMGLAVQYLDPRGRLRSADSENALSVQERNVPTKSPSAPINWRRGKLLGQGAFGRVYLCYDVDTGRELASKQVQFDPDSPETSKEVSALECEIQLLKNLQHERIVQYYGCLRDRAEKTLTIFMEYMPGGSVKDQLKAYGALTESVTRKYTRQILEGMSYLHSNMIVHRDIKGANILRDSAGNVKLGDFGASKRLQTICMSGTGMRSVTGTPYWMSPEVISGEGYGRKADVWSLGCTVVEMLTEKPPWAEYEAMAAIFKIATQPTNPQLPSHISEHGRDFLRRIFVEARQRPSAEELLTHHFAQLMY
With `CCCOc1ccc(C(=O)NCCc2ccccc2)cc1`, the binding response (% of control) was 97%. Under `COc1ccc(CNC(=O)C2CCN(S(C)(=O)=O)CC2)cc1` stands 39% [inhibitor] (active). Under `O=c1c2ccccc2ncn1CCCCOc1ccccc1F` stands 103%.

`COC(=O)C1=CN(Cc2ccc(OC)cc2)C=C(C(=O)OC)C1c1ccc(O)c(OC)c1`: the binding response (% of control) is 104%. To `CCOC(=O)Cc1csc(NC(=O)CSc2ccc(Br)cc2)n1` belongs 107%; to `N#Cc1ccc(CSc2ncccn2)cc1`, 101%; to `COCOc1cc(O)c(C(=O)/C=C/c2ccc(OCOC)c(OCOC)c2)c(OCOC)c1`, 104%. To `CCOC(=O)/C=C/c1ccc(C(F)(F)F)cc1S(=O)(=O)NC(C)(C)C` belongs 100%; to `CS(=O)(=O)Nc1cccc(C2=NN(S(=O)(=O)c3ccccc3)C(c3cccs3)C2)c1` (configuration not stated), 95%. Turning to `COc1ccccc1/C=C1\SC(=O)N(CCC(=O)N(C)C2CCS(=O)(=O)C2)C1=O` (configuration not stated), the binding response (% of control) was 98%.

With `O=C(NCc1ccccn1)C1CCN(S(=O)(=O)c2ccc(Br)cc2)CC1`, the binding response (% of control) is 103%. For `COC(=O)c1c(NC(=O)COC(=O)[C@@H](NS(=O)(=O)c2ccccc2)C(C)C)sc2c1CCC2`, the binding response (% of control) was 2% [inhibitor] (active). Take `CCOC(=O)c1cc2c(ccn2C)n1CC(=O)N1CCC(C)CC1`: the binding response (% of control) was 111%. To `COc1ccc2nc(Nc3nc(-c4ccncc4)cs3)sc2c1` belongs 104%.

Regarding `O=Cc1ccc(Oc2cccc(C(F)(F)F)c2)nc1`, the binding response (% of control) was 98%. `CC(C)c1cc(C(N)=O)c(NC(=O)c2cccc(COc3ccc(Br)cc3)c2)s1`: the binding response (% of control) was 104%. To `COc1cccc(NC(=S)NCc2ccco2)c1` belongs 98%; to `CC1CN(C(=O)c2ccccc2NS(=O)(=O)c2cccc([N+](=O)[O-])c2)CC(C)O1` (configuration not stated), 131% (active); to `Cc1cc(S(=O)(=O)NCC(C)C)ccc1OCC(=O)NC1CC1`, 102%. Turning to `Cc1[nH]n(-c2ccccc2)c(=O)c1/C=N/NC(=O)c1ccoc1C`, the binding response (% of control) was 108%. Under `O=C(Nc1ccc2oc(-c3ccc4ccccc4c3)nc2c1)c1cccs1` stands 121%; under `CCn1cc(/C=C(\NC(=O)c2ccc(C)cc2)C(=O)NCCN2CCOCC2)c2ccccc21`, 102%. To `COc1ccccc1NC(=S)N1CCN(c2ccc(F)cc2)CC1` belongs 45% [inhibitor] (active); to `COc1ccc(-c2csc(Nc3ccc(O)cc3)n2)cc1`, 95%; to `CCOc1ccc(NC(=O)C/C(C)=N/NC(=O)Cc2cccs2)cc1`, 99%. To `Cc1ccc(OC(=O)CCC(=O)Nc2ccc(Br)cc2)cc1` belongs 94%; to `Cc1ccnc(NS(=O)(=O)c2ccc(NC(=O)c3oc4ccccc4c3C)cc2)n1`, 102%; to `O=C(O)c1cc(S(=O)(=O)N(Cc2ccccc2)c2cccc(C(F)(F)F)c2)ccc1Cl`, 106%. For the molecule `CC(=O)Nc1ccc(NC(=O)COc2ccccc2C(=O)Nc2cccc(Cl)c2Cl)cc1`, the binding response (% of control) is 184% (active).

As to `COCCCNC(=S)N(CCN(C)C)Cc1cc2cc3c(cc2[nH]c1=O)OCCO3`, the binding response (% of control) is 101%. To `COc1ccc(N(C(=O)c2snc(C(N)=O)c2N)C(C(=O)NC2CCCC2)c2ccco2)cc1OC` (configuration not stated) belongs 101%. Turning to `COc1ccc2nc(Nc3nc4cc5c(cc4s3)OCCO5)sc2c1`, the binding response (% of control) is 137% (active). To `COCCNc1ccc(-c2n[nH]c(=O)c3ccccc23)cc1[N+](=O)[O-]` belongs 103%.

Turning to `COc1cc(C2C(C(=O)Nc3ccc(F)cc3)=C(C)Nc3nc(CCCO)nn32)cc(OC)c1OC` (configuration not stated), the binding response (% of control) was 104%. `CN(CC(=O)Nc1ccc(F)cc1)C(=O)c1ccc(-c2ccc(Cl)cc2)o1`: the binding response (% of control) is 105%.

As to `CCOc1ccc(Nc2nc(Cl)nc(N3CCN(c4ccc(OC)cc4)CC3)n2)cc1`, the binding response (% of control) was 103%. To `CCOC(=O)C1CN(S(=O)(=O)c2ccc(OC)cc2)c2cc(Cl)ccc2O1` (configuration not stated) belongs 105%; to `c1ccc(-c2nnc(SCc3nc4ccccc4[nH]3)o2)cc1`, 98%. To `CCc1ccc(NC(=O)Cn2nnc(C(=O)NCc3ccc(OC)cc3)c2N)cc1` belongs 101%; to `Cc1c(S(=O)(=O)NCc2ccccc2)c(=O)n(C)c(=O)n1C`, 131% (active). Under `CCOC(=O)c1cc(S(=O)(=O)NCCc2ccc(OC)c(OC)c2)cn1C` stands 100%.

As to `O=C(c1ccc(CS(=O)(=O)c2ccccc2)o1)N1CCN(c2ccccc2)CC1`, the binding response (% of control) is 102%. Turning to `C/C=C/c1ccc(OCCOc2ccc(C=O)cc2OC)c(OC)c1`, the binding response (% of control) was 100%. Under `CSCCC(Nc1ccc(S(=O)(=O)N2CCOCC2)cc1[N+](=O)[O-])C(=O)OCC(=O)N(C(C)C)C(C)C` (configuration not stated) stands 98%.

Take `Cc1ccc(C(=O)N/C(=C/c2ccco2)C(=O)NCCc2c[nH]c3ccccc23)cc1C`: the binding response (% of control) is 73% [inhibitor] (active). Consider `CCn1c(NCCc2ccc(OC)c(OC)c2)nc2c1c(=O)n(C)c(=O)n2C`, for which the binding response (% of control) was 103%. To `Cc1cn(COC/C=C/c2ccccc2)c(=O)[nH]c1=O` belongs -2% [inhibitor] (active). Under `Cn1c(=O)c2sccc2n(Cc2ccc(Br)cc2)c1=O` stands 101%; under `COc1ccc2c(c1)CCNC2Cc1ccc(OC)c(O)c1` (configuration not stated), 98%.

As for `COc1ccc(CNc2ncnc3ccccc23)cc1`, the binding response (% of control) is 100%. To `O=C(NCc1ccccc1)c1onc(CSc2ccncc2)c1C(=O)NCc1ccccc1` belongs 106%; to `CN(Cc1ccccc1)C(=O)c1ccc(COc2ccccc2)cc1`, 109%.

As to `OCC[C@H]1C[C@H](O)[C@@H](O)[C@]2(CCCCO2)O1`, the binding response (% of control) was 100%. For `O=C(COC(=O)CNC(=O)c1ccco1)Nc1ccc(F)cc1`, the binding response (% of control) was 65% [inhibitor] (active). In the case of `Cc1nc(SCC(=O)NC2CCCC2)[nH]c(=O)c1C`, the binding response (% of control) is 101%.

As to `COC(=O)c1ccc(/C=N/NC(=O)C(=O)N2CCCCCC2)cc1`, the binding response (% of control) is 101%. To `CC(C)CC(=O)NC(=S)Nc1ccc(F)cc1F` belongs 117%. To `CCc1nnc(SCc2cccc(F)c2)nc1CC` belongs 101%; to `Cc1ccc(C(=O)NC(=S)Nc2ccc3[nH]c(=O)[nH]c3c2)cc1C`, 145% (active). To `O=C(CCn1nnc2ccccc2c1=O)N[C@@H](Cc1c[nH]c2ccccc12)C(=O)O` belongs 98%; to `CCOC(=O)N1CCN(CC(=O)n2c(C)c(C)c3ccccc32)CC1`, 124% (active). As for `c1ccc(-n2nnnc2-c2cccnc2)cc1`, the binding response (% of control) was 108%. As to `O=C1CCN(CCCc2ccccc2)CCN1CCO`, the binding response (% of control) was 101%. Under `CC(=O)Nc1cccc(OCC(=O)/C=C2\N(C)c3ccccc3C2(C)C)c1` stands 62% [inhibitor] (active); under `COc1cccc(NC(=O)CCc2nnc3ccc(N4CCC(C)CC4)nn23)c1`, 98%; under `O=C(N/N=C/c1cccc([N+](=O)[O-])c1)c1ccncc1`, 107%. Under `CCc1nnc(NC(=O)CCN(c2ccc(C)cc2)S(=O)(=O)c2ccccc2)s1` stands 108%; under `CCOC(=O)CCc1c(C)c(C#N)c2[nH]c3ccccc3n2c1=O`, 109%; under `CCOC(=O)CC1(NC(=O)c2cc(COc3cncc(Cl)c3)on2)CCCCC1`, 103%. To `O=C(/C=C/c1ccco1)NC(=S)Nc1ccccc1Br` belongs 102%.

As to `O=C(NCCC1=CCCCC1)c1ccc(Cl)c([N+](=O)[O-])c1`, the binding response (% of control) is 153% (active).

`CC(=O)c1ccc(NC(=S)NC(=O)CC(C)C)cc1`: the binding response (% of control) is 104%. Under `CC(=O)Nc1ccc(N2CCOCC2)c(C(=O)Nc2cccc(C)c2)c1` stands 2% [inhibitor] (active). Under `O=C1CC(N2CCN(c3ccc(F)cc3)CC2)C(=O)N1c1ccccc1` (configuration not stated) stands 100%; under `COc1ccccc1C(=O)N/C(=C/c1ccco1)C(=O)Nc1ccc(C(=O)O)cc1`, 102%. To `Cc1c(CN2CC[C@@H](N3CCN(c4ccccn4)CC3)[C@H](O)C2)[nH]c2ccc(F)cc12` belongs 104%; to `COc1ccccc1N(CC(=O)N/N=C(\C)c1ccccc1O)S(=O)(=O)c1ccc(C)cc1`, 102%; to `CCOC(=O)N1CCN(C(=O)Cn2cnc3ccccc3c2=O)CC1`, 99%. Consider `COC(=O)c1ccc(N2CCOCC2)c(NC(=O)c2ccc(Br)o2)c1`, for which the binding response (% of control) was 101%. Under `Cc1ccc(-c2nc3ccccc3[nH]2)cc1NC(=O)c1sc2ccccc2c1Cl` stands 102%; under `Cc1ccccc1C(=O)Nc1ccc(N2CCCCCC2)cc1`, 80%. Under `CC1CCCN(CC(=O)Nc2cc(Cl)ccc2Oc2ccccc2)C1` (configuration not stated) stands 107%. Under `CCCCn1c(SCC(=O)NCCc2ccc(OC)c(OC)c2)nc2c1c(=O)n(C)c(=O)n2C` stands 0% [inhibitor] (active); under `C=CCOc1cccc(C2NC(=O)c3ccccc3O2)c1` (configuration not stated), 91%.

For `C=CCN(CC=C)S(=O)(=O)c1ccc(C(=O)Nc2sc3c(c2C(N)=O)CCCCC3)cc1`, the binding response (% of control) is 66% [inhibitor] (active). Under `Cc1occc(=O)c1OCc1c(Cl)cccc1Cl` stands 102%. To `CCc1ccc(C(=O)COC(=O)c2ccco2)cc1` belongs 103%. `CC(=O)O[C@H]1c2ccccc2-c2ccccc2[C@@H]1OC(C)=O`: the binding response (% of control) is 104%. Under `C=CCn1c(-c2ccc3[nH]c(C)c(C)c3c2)n[nH]c1=S` stands 105%; under `CC(C)(C)NC(=O)c1cc(NC(=O)c2ccco2)cc(NC(=O)c2ccco2)c1`, 101%. To `Cc1ccccc1-c1ccc(Nc2ccc(C(=O)N3CCOCC3)cc2)nn1` belongs 79% [inhibitor] (active); to `CN1CCN(CCNC(=O)Nc2ccccc2[N+](=O)[O-])CC1`, 104%.
